Test results reported in PubChem BioAssay (Tox21).
A number with no mark means an inactive call. Calls of active or inactive are those of the source. Calls come from the whole dose curve; as a rule, active = well fitted curve in the direction sought with a large enough effect in the repeat runs; inconclusive = weak or mixed curves; inactive = flat fitted curve, though single readings scatter.

Experiment: qHTS assay to test for compound auto fluorescence at 535 nm (green) in HEK293 cell free culture (AID 720682)
Conditions: cell-free medium, green autofluorescence 485/535 nm, stronger effect = higher value; series mostly up to 91.3 µM; activity change: at the top concentration
Description: U.S. Tox21 Program National Center for Advancing Translational Sciences [NCATS] NIH Chemical Genomics Center [NCGC] U.S. Environmental Protection Agency [EPA] National Institutes of Environmental Health Sciences [NIEHS] National Toxicology Program [NTP] U.S. Food and Drug Administration [FDA] Tox21 Assay Overview: Compound auto fluorescence often interferes with screening of the compound library against various biological targets and signaling pathways. Some of these compounds may have fluorophoric properties. Such properties may interfere with the assay outputs resulting in false positives and/or negatives. To decrease such complications and ensure the compound activities are relevant in terms of biological response, the Tox21 10K compound library was screened for auto fluorescence. From the fluorophores used as reporter signals in our screening assays, the auto fluorescence equivalencies of compounds against three fluorophores have been evaluated: Triamterene, Fluorescein and Rose Bengal sodium for blue, green and red fluorescence, respectively. The fluorescence intensities were measured using Excitation/Emission wavelengths at 405/460nm, 485/535nm and 540/590nm for blue, green and red labels, respectively. This assay includes the green fluorescence data.
Tox21 Assay Protocol Summary: 5 uL of culture medium (DMEM containing 10% FBS) per well was dispensed into black wall/clear bottom 1536-well plates using a Multidrop Combi Dispenser (ThermoFisher Scientific, Waltham, MA). After 23 nL compound or DMSO vehicle was transferred into assay plate by a pintool work station (Kalypsys, San Diego, CA), fluorescence intensities in the assay plates were measured by an Envision (PerkinElmer, Shelton, CT) plate reader using three labels for measuring blue, green and red fluorescence at […] 460, 535 and 590nm respectively.
% is set by controls: 0 for no effect and ±100 for the full control effect.

Which outcome does the source give for `CC1=CC[C@H]2C[C@@H]1C2(C)C` here?
Its outcome is “inactive”.

With `CCOC(=O)/C=C\C(=O)OCC` as the compound, how does the outcome read?
The outcome was “inactive”.

With `Cc1ccc(N)c(S(=O)(=O)O)c1` as the compound, how does the outcome read?
Its outcome is “inactive”.

For `CCCCCCOC(C)=O`, which outcome is on record?
Its outcome is “inactive”.

With `O=c1c(-c2ccc(O)cc2)coc2cc(O)ccc12` as the compound, how does the “activity change” value read?
The value was -0.0021%.

For `CCCCC(CC)COC(C)=O` (stereo not given), which outcome is on record?
Its outcome is “inactive”.

For `CCCCC(CC)COC(=O)/C=C\C(=O)OCC(CC)CCCC` (stereo not given), which outcome is on record?
The outcome was “inactive”.

With `CC(C)Cc1ccccc1` as the compound, how does the outcome read?
The outcome was “inactive”.

With `Cn1c([N+](=O)[O-])cnc1COC(N)=O` as the compound, how does the outcome read?
Its outcome is “inactive”.

For `Cc1ccc(C)c(C)c1`, which outcome is on record?
Its outcome is “inactive”.

With `C=CC(=O)OCCCCCCCC(C)C` as the compound, how does the outcome read?
The outcome was “inactive”.

Which outcome does the source give for `CCOC(=O)[C@H](CCc1ccccc1)N[C@@H](C)C(=O)N1Cc2ccccc2C[C@H]1C(=O)O` here?
The outcome was “inactive”.

Which outcome does the source give for `CCCCOCCOCCOC(=O)CCCCC(=O)OCCOCCOCCCC` here?
Its outcome is “inactive”.

For `CCC(C)C=O` (stereo not given), which outcome is on record?
Its outcome is “inactive”.

For `CCCCC(CC)COC(=O)CCCCCCCC(=O)OCC(CC)CCCC` (stereo not given), which outcome is on record?
Its outcome is “inactive”.

Which outcome does the source give for `CC[Si](OC(C)=O)(OC(C)=O)OC(C)=O` here?
Its outcome is “inactive”.

With `CC(C)n1c(/C=C/[C@@H](O)C[C@@H](O)CC(=O)O)c(-c2ccc(F)cc2)c2ccccc21` as the compound, how does the outcome read?
Its outcome is “inactive”.

Which outcome does the source give for `Oc1c(Cl)cc(Cl)c(Cl)c1Cl` here?
Its outcome is “inactive”.

Which outcome does the source give for `C/C=C(C)/C=C/C=C(C)C` here?
Its outcome is “inactive”.

Which outcome does the source give for `Nc1nc2ncc(CNc3ccc(C(=O)N[C@@H](CCC(=O)O)C(=O)O)cc3)nc2c(=O)[nH]1` here?
Its outcome is “inactive”.

For `Oc1ccc2ccccc2c1N=Nc1ccccc1`, which outcome is on record?
Its outcome is “inactive”.

Which outcome does the source give for `O=C1CCCCC1` here?
Its outcome is “inactive”.

With `NCCc1ccc(O)c(O)c1` as the compound, how does the outcome read?
Its outcome is “inactive”.

With `Nc1c(S(=O)(=O)O)cc(Br)c2c1C(=O)c1ccccc1C2=O` as the compound, how does the outcome read?
Its outcome is “inactive”.

For `C=C(C)C(=O)OCCCCCCCCCCCC`, which outcome is on record?
Its outcome is “inactive”.

Which outcome does the source give for `Clc1cc(Cl)c(Cl)cc1Cl` here?
The outcome was “inactive”.

With `CCCCCCCCCC(=O)O` as the compound, how does the outcome read?
The outcome was “inactive”.

For `CCCCC/C=C\C/C=C\CCCCCCCC(=O)OC`, which outcome is on record?
Its outcome is “inactive”.

For `O=C1N=C(O)CN1/N=C/c1ccc(-c2ccc([N+](=O)[O-])cc2)o1`, which outcome is on record?
The outcome was “inactive”.

For `CC(=O)[C@@]1(O)CC[C@H]2[C@@H]3CCC4=CC(=O)CC[C@]4(C)[C@H]3CC[C@@]21C`, which outcome is on record?
Its outcome is “inactive”.

Which outcome does the source give for `OC[C@@H](O)[C@H](O)[C@H](O)[C@@H](O)CO` here?
Its outcome is “inactive”.

Which outcome does the source give for `O=S(=O)(Oc1ccc(Cl)cc1Cl)c1ccccc1` here?
Its outcome is “inactive”.

For `CC1CC(OC(=O)c2ccccc2O)CC(C)(C)C1` (stereo not given), which outcome is on record?
Its outcome is “inactive”.

With `CC1COc2ccccc2N1C(=O)C(Cl)Cl` (stereo not given) as the compound, how does the outcome read?
Its outcome is “inactive”.

Which outcome does the source give for `CC(C)(N=C=O)c1cccc(C(C)(C)N=C=O)c1` here?
The outcome was “inactive”.

For `NC(=O)NNc1ccccc1`, which outcome is on record?
Its outcome is “inactive”.

Which outcome does the source give for `OCC#CCO` here?
Its outcome is “inactive”.

For `CS(=O)(=O)c1ccc([C@@H](O)[C@@H](CO)NC(=O)C(Cl)Cl)cc1`, which outcome is on record?
The outcome was “inactive”.

Which outcome does the source give for `CCCCCCCCCCCCN` here?
Its outcome is “inactive”.

With `C[C@@H]1O[C@@H](OC[C@H]2O[C@@H](Oc3c(-c4ccc(O)c(O)c4)oc4cc(O)cc(O)c4c3=O)[C@H](O)[C@@H](O)[C@@H]2O)[C@H](O)[C@H](O)[C@H]1O` as the compound, how does the outcome read?
The outcome was “inactive”.
